Data published in paper PMC12529666, “Dysregulation of AGO2-miRNA dynamics underlies the AGO2-associated Lessel–Kreienkamp syndrome”.

What was measured:
Experiment in all cases: RNA Bind-n-Seq (nitrocellulose filter binding and sequencing); miR-122 guide loaded in AGO2; 60 min incubation; 30 mM Tris pH 8.0, 100 mM potassium acetate, 2 mM magnesium acetate, 0.5 mM TCEP, 0.005% NP-40, 0.01 mg/ml yeast tRNA; 3 nM AGO2-miR-122, 100 nM RNA library; 60; high values mean tight binding
Conditions in all cases: protein: recombinant; tags: His6 (N-terminal, pFastBac HTA)
AGO2 L192P = AGO2 L192P (Homo sapiens, UniProt Q9UKV8 1-859, L192P;S387D;S824A;S828D;S831D;S834A)
AGO2 L192P, sequence (Q9UKV8 whole entry L192P/S387D/S824A/S828D/S831D/S834A): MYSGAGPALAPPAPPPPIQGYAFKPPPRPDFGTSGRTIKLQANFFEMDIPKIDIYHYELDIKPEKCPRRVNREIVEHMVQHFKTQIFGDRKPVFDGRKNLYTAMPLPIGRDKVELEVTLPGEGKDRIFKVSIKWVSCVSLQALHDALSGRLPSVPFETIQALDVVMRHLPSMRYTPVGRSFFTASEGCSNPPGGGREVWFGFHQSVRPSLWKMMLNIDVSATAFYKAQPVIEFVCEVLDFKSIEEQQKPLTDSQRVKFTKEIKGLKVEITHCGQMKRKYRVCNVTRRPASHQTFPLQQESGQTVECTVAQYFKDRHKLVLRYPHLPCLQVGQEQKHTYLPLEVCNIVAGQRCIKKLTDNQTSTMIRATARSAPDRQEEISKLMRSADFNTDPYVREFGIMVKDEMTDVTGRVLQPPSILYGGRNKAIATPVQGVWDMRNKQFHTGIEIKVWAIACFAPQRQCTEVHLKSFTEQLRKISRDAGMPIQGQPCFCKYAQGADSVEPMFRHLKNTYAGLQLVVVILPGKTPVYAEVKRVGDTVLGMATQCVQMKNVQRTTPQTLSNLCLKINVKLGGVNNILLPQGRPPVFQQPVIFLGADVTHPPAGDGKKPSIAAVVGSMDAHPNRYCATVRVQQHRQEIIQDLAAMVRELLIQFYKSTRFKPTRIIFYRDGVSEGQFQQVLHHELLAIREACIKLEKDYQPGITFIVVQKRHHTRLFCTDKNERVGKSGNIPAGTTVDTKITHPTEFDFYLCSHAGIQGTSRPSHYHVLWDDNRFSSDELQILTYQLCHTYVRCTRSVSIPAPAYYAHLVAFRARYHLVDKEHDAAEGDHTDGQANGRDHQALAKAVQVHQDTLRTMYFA
Method in brief: (§1)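 His-tagged AGO2 was expressed in Sf9 insect cells by baculovirus, loaded with a synthetic guide RNA, and purified by Ni-NTA and a biotinylated capture oligo. Bound RNA was extracted, reverse-transcribed, barcode-amplified and Illumina-sequenced. Fold enrichment is each sequence's read fraction divided by its input-library read fraction.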

AGO2 A367P = AGO2 A367P (Homo sapiens, UniProt Q9UKV8 1-859, A367P;S387D;S824A;S828D;S831D;S834A)
AGO2 A367P, sequence (Q9UKV8 whole entry A367P/S387D/S824A/S828D/S831D/S834A): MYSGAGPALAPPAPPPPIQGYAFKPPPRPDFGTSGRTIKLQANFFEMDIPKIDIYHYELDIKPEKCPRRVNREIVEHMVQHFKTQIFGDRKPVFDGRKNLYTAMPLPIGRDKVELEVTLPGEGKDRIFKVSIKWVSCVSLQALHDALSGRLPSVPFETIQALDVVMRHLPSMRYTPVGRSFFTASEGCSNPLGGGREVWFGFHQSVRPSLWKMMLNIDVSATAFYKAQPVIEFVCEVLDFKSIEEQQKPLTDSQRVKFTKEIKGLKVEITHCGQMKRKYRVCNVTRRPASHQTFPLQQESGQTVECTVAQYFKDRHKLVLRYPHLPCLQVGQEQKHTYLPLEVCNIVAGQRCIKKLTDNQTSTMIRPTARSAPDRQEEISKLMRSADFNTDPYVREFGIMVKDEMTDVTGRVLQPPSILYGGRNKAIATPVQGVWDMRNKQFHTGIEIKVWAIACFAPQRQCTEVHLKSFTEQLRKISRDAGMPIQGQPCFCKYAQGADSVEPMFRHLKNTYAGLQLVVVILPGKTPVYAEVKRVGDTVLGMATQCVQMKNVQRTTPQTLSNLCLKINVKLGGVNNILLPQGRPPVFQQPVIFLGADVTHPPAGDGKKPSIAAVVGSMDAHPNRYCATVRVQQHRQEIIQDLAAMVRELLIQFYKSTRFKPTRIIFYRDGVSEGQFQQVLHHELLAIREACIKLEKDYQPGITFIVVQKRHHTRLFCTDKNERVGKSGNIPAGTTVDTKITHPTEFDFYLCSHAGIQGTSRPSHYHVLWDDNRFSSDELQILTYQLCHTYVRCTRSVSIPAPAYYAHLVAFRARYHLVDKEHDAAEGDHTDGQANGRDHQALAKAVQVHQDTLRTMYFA
Method in brief: as §1

AGO2 T357M = AGO2 T357M (Homo sapiens, UniProt Q9UKV8 1-859, T357M;S387D;S824A;S828D;S831D;S834A)
AGO2 T357M, sequence (Q9UKV8 whole entry T357M/S387D/S824A/S828D/S831D/S834A): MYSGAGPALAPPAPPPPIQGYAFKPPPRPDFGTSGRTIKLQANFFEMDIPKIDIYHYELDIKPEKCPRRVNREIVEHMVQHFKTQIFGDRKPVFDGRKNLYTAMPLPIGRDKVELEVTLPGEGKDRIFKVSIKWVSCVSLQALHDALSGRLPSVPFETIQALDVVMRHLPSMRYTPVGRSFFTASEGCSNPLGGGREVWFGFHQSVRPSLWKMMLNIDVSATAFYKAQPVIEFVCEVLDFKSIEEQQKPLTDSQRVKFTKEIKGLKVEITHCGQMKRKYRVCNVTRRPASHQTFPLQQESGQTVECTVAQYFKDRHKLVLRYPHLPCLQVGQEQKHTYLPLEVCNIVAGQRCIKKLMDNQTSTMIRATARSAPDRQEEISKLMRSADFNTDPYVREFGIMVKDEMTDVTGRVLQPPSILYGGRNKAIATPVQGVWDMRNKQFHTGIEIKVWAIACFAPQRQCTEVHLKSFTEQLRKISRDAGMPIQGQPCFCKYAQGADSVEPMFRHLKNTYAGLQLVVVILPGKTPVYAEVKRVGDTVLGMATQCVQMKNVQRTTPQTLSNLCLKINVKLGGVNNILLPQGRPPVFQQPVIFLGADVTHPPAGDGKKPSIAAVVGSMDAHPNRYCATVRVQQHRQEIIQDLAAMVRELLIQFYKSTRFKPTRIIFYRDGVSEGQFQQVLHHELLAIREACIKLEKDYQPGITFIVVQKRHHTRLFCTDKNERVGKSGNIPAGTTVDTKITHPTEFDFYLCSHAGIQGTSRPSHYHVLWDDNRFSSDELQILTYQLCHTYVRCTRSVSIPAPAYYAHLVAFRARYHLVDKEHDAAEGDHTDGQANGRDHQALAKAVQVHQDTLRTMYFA
Method in brief: as §1

Binder	binding signal (AGO2 L192P)	binding signal (AGO2 A367P)	binding signal (AGO2 T357M)
GTATCCTG (ssRNA, constant regions annealed to DNA blockers; guide miR-122 5' phosphate) RNA 1: GAGUUCUACAGUCCGACGAUCCCAACGUAUCCUGCACCUGGAAUUCUCGGGUGCCAA RNA 2: UGGAGUGUGACAAUGGUGUUUG DNA 1: GATCGTCGGACTGTAGAACTC DNA 2: TTGGCACCCGAGAATTCCA	0.337 fold enrichment over input	0.123 fold enrichment over input	0.449 fold enrichment over input
GTACCTTA (ssRNA, constant regions annealed to DNA blockers; guide miR-122 5' phosphate) RNA 1: GAGUUCUACAGUCCGACGAUCCCAACGUACCUUACACCUGGAAUUCUCGGGUGCCAA RNA 2: UGGAGUGUGACAAUGGUGUUUG DNA 1: GATCGTCGGACTGTAGAACTC DNA 2: TTGGCACCCGAGAATTCCA	0.445 fold enrichment over input	0.167 fold enrichment over input	0.599 fold enrichment over input
ATACCCCG (ssRNA, constant regions annealed to DNA blockers; guide miR-122 5' phosphate) RNA 1: GAGUUCUACAGUCCGACGAUCCCAACAUACCCCGCACCUGGAAUUCUCGGGUGCCAA RNA 2: UGGAGUGUGACAAUGGUGUUUG DNA 1: GATCGTCGGACTGTAGAACTC DNA 2: TTGGCACCCGAGAATTCCA	0.382 fold enrichment over input	0.14 fold enrichment over input	0.471 fold enrichment over input
GTATCTCG (ssRNA, constant regions annealed to DNA blockers; guide miR-122 5' phosphate) RNA 1: GAGUUCUACAGUCCGACGAUCCCAACGUAUCUCGCACCUGGAAUUCUCGGGUGCCAA RNA 2: UGGAGUGUGACAAUGGUGUUUG DNA 1: GATCGTCGGACTGTAGAACTC DNA 2: TTGGCACCCGAGAATTCCA	0.333 fold enrichment over input	0.128 fold enrichment over input	0.424 fold enrichment over input
GTGTCCTG (ssRNA, constant regions annealed to DNA blockers; guide miR-122 5' phosphate) RNA 1: GAGUUCUACAGUCCGACGAUCCCAACGUGUCCUGCACCUGGAAUUCUCGGGUGCCAA RNA 2: UGGAGUGUGACAAUGGUGUUUG DNA 1: GATCGTCGGACTGTAGAACTC DNA 2: TTGGCACCCGAGAATTCCA	0.335 fold enrichment over input	0.124 fold enrichment over input	0.452 fold enrichment over input
GCGTTCTG (ssRNA, constant regions annealed to DNA blockers; guide miR-122 5' phosphate) RNA 1: GAGUUCUACAGUCCGACGAUCCCAACGCGUUCUGCACCUGGAAUUCUCGGGUGCCAA RNA 2: UGGAGUGUGACAAUGGUGUUUG DNA 1: GATCGTCGGACTGTAGAACTC DNA 2: TTGGCACCCGAGAATTCCA	0.348 fold enrichment over input	0.135 fold enrichment over input	0.496 fold enrichment over input
ATATTTTG (ssRNA, constant regions annealed to DNA blockers; guide miR-122 5' phosphate) RNA 1: GAGUUCUACAGUCCGACGAUCCCAACAUAUUUUGCACCUGGAAUUCUCGGGUGCCAA RNA 2: UGGAGUGUGACAAUGGUGUUUG DNA 1: GATCGTCGGACTGTAGAACTC DNA 2: TTGGCACCCGAGAATTCCA	0.369 fold enrichment over input	0.149 fold enrichment over input	0.584 fold enrichment over input
ATACCTTG (ssRNA, constant regions annealed to DNA blockers; guide miR-122 5' phosphate) RNA 1: GAGUUCUACAGUCCGACGAUCCCAACAUACCUUGCACCUGGAAUUCUCGGGUGCCAA RNA 2: UGGAGUGUGACAAUGGUGUUUG DNA 1: GATCGTCGGACTGTAGAACTC DNA 2: TTGGCACCCGAGAATTCCA	0.418 fold enrichment over input	0.125 fold enrichment over input	0.573 fold enrichment over input
ATGCCCTG (ssRNA, constant regions annealed to DNA blockers; guide miR-122 5' phosphate) RNA 1: GAGUUCUACAGUCCGACGAUCCCAACAUGCCCUGCACCUGGAAUUCUCGGGUGCCAA RNA 2: UGGAGUGUGACAAUGGUGUUUG DNA 1: GATCGTCGGACTGTAGAACTC DNA 2: TTGGCACCCGAGAATTCCA	0.377 fold enrichment over input	0.137 fold enrichment over input	0.463 fold enrichment over input
ACGCCCCG (ssRNA, constant regions annealed to DNA blockers; guide miR-122 5' phosphate) RNA 1: GAGUUCUACAGUCCGACGAUCCCAACACGCCCCGCACCUGGAAUUCUCGGGUGCCAA RNA 2: UGGAGUGUGACAAUGGUGUUUG DNA 1: GATCGTCGGACTGTAGAACTC DNA 2: TTGGCACCCGAGAATTCCA	0.391 fold enrichment over input	0.155 fold enrichment over input	0.524 fold enrichment over input
ATGTTCTG (ssRNA, constant regions annealed to DNA blockers; guide miR-122 5' phosphate) RNA 1: GAGUUCUACAGUCCGACGAUCCCAACAUGUUCUGCACCUGGAAUUCUCGGGUGCCAA RNA 2: UGGAGUGUGACAAUGGUGUUUG DNA 1: GATCGTCGGACTGTAGAACTC DNA 2: TTGGCACCCGAGAATTCCA	0.362 fold enrichment over input	0.132 fold enrichment over input	0.487 fold enrichment over input
GCATCCTG (ssRNA, constant regions annealed to DNA blockers; guide miR-122 5' phosphate) RNA 1: GAGUUCUACAGUCCGACGAUCCCAACGCAUCCUGCACCUGGAAUUCUCGGGUGCCAA RNA 2: UGGAGUGUGACAAUGGUGUUUG DNA 1: GATCGTCGGACTGTAGAACTC DNA 2: TTGGCACCCGAGAATTCCA	0.336 fold enrichment over input	0.13 fold enrichment over input	0.437 fold enrichment over input
GTATCCCG (ssRNA, constant regions annealed to DNA blockers; guide miR-122 5' phosphate) RNA 1: GAGUUCUACAGUCCGACGAUCCCAACGUAUCCCGCACCUGGAAUUCUCGGGUGCCAA RNA 2: UGGAGUGUGACAAUGGUGUUUG DNA 1: GATCGTCGGACTGTAGAACTC DNA 2: TTGGCACCCGAGAATTCCA	0.354 fold enrichment over input	0.122 fold enrichment over input	0.399 fold enrichment over input
ATATTTCG (ssRNA, constant regions annealed to DNA blockers; guide miR-122 5' phosphate) RNA 1: GAGUUCUACAGUCCGACGAUCCCAACAUAUUUCGCACCUGGAAUUCUCGGGUGCCAA RNA 2: UGGAGUGUGACAAUGGUGUUUG DNA 1: GATCGTCGGACTGTAGAACTC DNA 2: TTGGCACCCGAGAATTCCA	0.414 fold enrichment over input	0.135 fold enrichment over input	0.6 fold enrichment over input
ATGCCTCG (ssRNA, constant regions annealed to DNA blockers; guide miR-122 5' phosphate) RNA 1: GAGUUCUACAGUCCGACGAUCCCAACAUGCCUCGCACCUGGAAUUCUCGGGUGCCAA RNA 2: UGGAGUGUGACAAUGGUGUUUG DNA 1: GATCGTCGGACTGTAGAACTC DNA 2: TTGGCACCCGAGAATTCCA	0.34 fold enrichment over input	0.134 fold enrichment over input	0.474 fold enrichment over input
GTGTTCTG (ssRNA, constant regions annealed to DNA blockers; guide miR-122 5' phosphate) RNA 1: GAGUUCUACAGUCCGACGAUCCCAACGUGUUCUGCACCUGGAAUUCUCGGGUGCCAA RNA 2: UGGAGUGUGACAAUGGUGUUUG DNA 1: GATCGTCGGACTGTAGAACTC DNA 2: TTGGCACCCGAGAATTCCA	0.352 fold enrichment over input	0.132 fold enrichment over input	0.47 fold enrichment over input
GCGTCTCG (ssRNA, constant regions annealed to DNA blockers; guide miR-122 5' phosphate) RNA 1: GAGUUCUACAGUCCGACGAUCCCAACGCGUCUCGCACCUGGAAUUCUCGGGUGCCAA RNA 2: UGGAGUGUGACAAUGGUGUUUG DNA 1: GATCGTCGGACTGTAGAACTC DNA 2: TTGGCACCCGAGAATTCCA	0.345 fold enrichment over input	0.138 fold enrichment over input	0.498 fold enrichment over input
GTGTTCCG (ssRNA, constant regions annealed to DNA blockers; guide miR-122 5' phosphate) RNA 1: GAGUUCUACAGUCCGACGAUCCCAACGUGUUCCGCACCUGGAAUUCUCGGGUGCCAA RNA 2: UGGAGUGUGACAAUGGUGUUUG DNA 1: GATCGTCGGACTGTAGAACTC DNA 2: TTGGCACCCGAGAATTCCA	0.408 fold enrichment over input	0.144 fold enrichment over input	0.544 fold enrichment over input
ATATCCTG (ssRNA, constant regions annealed to DNA blockers; guide miR-122 5' phosphate) RNA 1: GAGUUCUACAGUCCGACGAUCCCAACAUAUCCUGCACCUGGAAUUCUCGGGUGCCAA RNA 2: UGGAGUGUGACAAUGGUGUUUG DNA 1: GATCGTCGGACTGTAGAACTC DNA 2: TTGGCACCCGAGAATTCCA	0.349 fold enrichment over input		0.475 fold enrichment over input
ATGTCTTG (ssRNA, constant regions annealed to DNA blockers; guide miR-122 5' phosphate) RNA 1: GAGUUCUACAGUCCGACGAUCCCAACAUGUCUUGCACCUGGAAUUCUCGGGUGCCAA RNA 2: UGGAGUGUGACAAUGGUGUUUG DNA 1: GATCGTCGGACTGTAGAACTC DNA 2: TTGGCACCCGAGAATTCCA	0.357 fold enrichment over input	0.128 fold enrichment over input	0.449 fold enrichment over input
ACATCTCG (ssRNA, constant regions annealed to DNA blockers; guide miR-122 5' phosphate) RNA 1: GAGUUCUACAGUCCGACGAUCCCAACACAUCUCGCACCUGGAAUUCUCGGGUGCCAA RNA 2: UGGAGUGUGACAAUGGUGUUUG DNA 1: GATCGTCGGACTGTAGAACTC DNA 2: TTGGCACCCGAGAATTCCA	0.347 fold enrichment over input	0.134 fold enrichment over input	0.37 fold enrichment over input
GCGTTTTG (ssRNA, constant regions annealed to DNA blockers; guide miR-122 5' phosphate) RNA 1: GAGUUCUACAGUCCGACGAUCCCAACGCGUUUUGCACCUGGAAUUCUCGGGUGCCAA RNA 2: UGGAGUGUGACAAUGGUGUUUG DNA 1: GATCGTCGGACTGTAGAACTC DNA 2: TTGGCACCCGAGAATTCCA	0.362 fold enrichment over input	0.136 fold enrichment over input	0.536 fold enrichment over input
ATACCTTA (ssRNA, constant regions annealed to DNA blockers; guide miR-122 5' phosphate) RNA 1: GAGUUCUACAGUCCGACGAUCCCAACAUACCUUACACCUGGAAUUCUCGGGUGCCAA RNA 2: UGGAGUGUGACAAUGGUGUUUG DNA 1: GATCGTCGGACTGTAGAACTC DNA 2: TTGGCACCCGAGAATTCCA	0.475 fold enrichment over input	0.166 fold enrichment over input	0.561 fold enrichment over input
